Assay results taken from PubChem BioAssay AID1159580 (chemical genetic matrix, 2015).
“And” between values parts separate entries of the source, which are not always exact repeats. Identical values can stand only once. The campaign covered roughly 5,500 compounds. About 2,000 (36%) were called active. Roughly 18% stayed inconclusive and do not appear here. Rule as the data show it: active = normalized growth mostly below about 0.91 (no sharp cut-off); inconclusive = no clear call, values can overlap the other calls; inactive = mostly above about 0.92. The list shows a part of the results.

Assay: chemical genetic growth profiling, strain panel (AID 1159580);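 also: tested at 20 µM; growth read once vehicle control cultures reached saturation at 30 °C; 1 = growth at the plate median or of vehicle wells; lower values mean less growth of the strain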
Details: S. cerevisiae deletion strains, growth OD

Measured: normalized growth

O=c1cccc2n1CC1CC2CN2CCCC[C@@H]12 (some centres undefined)
inactive: locus YAL013W, strain DEP1, stronger effect = lower value 0.999 | locus YAL021C, strain ccr4, stronger effect = lower value 0.999 | locus YAL026C, strain drs2, stronger effect = lower value 0.983 | locus YAL030W, strain snc1, stronger effect = lower value 0.979 | locus YBL061C, strain skt5, stronger effect = lower value 0.983 | locus YBR009C, strain hhf1, stronger effect = lower value 0.947 | locus YBR021W, strain FUR4, stronger effect = lower value 1.01 | locus YBR023C, strain chs3, stronger effect = lower value 0.974 | locus YBR171W, strain sec66, stronger effect = lower value 0.974 | locus YBR229C, strain ROT2, stronger effect = lower value 0.953 | locus YBR231C, strain swc5, stronger effect = lower value 0.97 | locus YBR279W, strain paf1, stronger effect = lower value 0.988 | locus YCL011C, strain gbp2, stronger effect = lower value 0.983 | locus YCL016C, strain dcc1, stronger effect = lower value 0.976 | locus YCL029C, strain bik1, stronger effect = lower value 0.974 | locus YCL061C, strain MRC1, stronger effect = lower value 0.985 | locus YCL069W, strain vba3, stronger effect = lower value 0.98 | locus YCR088W, strain abp1, stronger effect = lower value 0.973 | locus YDL005C, strain med2, stronger effect = lower value 0.982 | locus YDL035C, strain GPR1, stronger effect = lower value 1 | locus YDL040C, strain nat1, stronger effect = lower value 0.961 | locus YDL074C, strain BRE1, stronger effect = lower value 1.01 | locus YDL101C, strain DUN1, stronger effect = lower value 0.992 | locus YDL134C, strain PPH21, stronger effect = lower value 0.989 | locus YDL185W, strain tfp1, stronger effect = lower value 0.971 | locus YDL192W, strain arf1, stronger effect = lower value 0.99 | locus YDR001C, strain nth1, stronger effect = lower value 0.968 | locus YDR069C, strain doa4, stronger effect = lower value 0.982 | locus YDR101C, strain arx1, stronger effect = lower value 1.03 | locus YDR137W, strain rgp1, stronger effect = lower value 0.994 | locus YDR150W, strain NUM1, stronger effect = lower value 0.992 | locus YDR159W, strain sac3, stronger effect = lower value 0.938 | locus YDR162C, strain NBP2, stronger effect = lower value 0.987 | locus YDR195W, strain ref2 0.946 | locus YDR297W, strain sur2, stronger effect = lower value 0.977 | locus YDR318W, strain mcm21, stronger effect = lower value 0.978 | locus YDR334W, strain swr1, stronger effect = lower value 0.978 | locus YDR335W, strain msn5, stronger effect = lower value 0.987 | locus YDR388W, stronger effect = lower value 0.985 | locus YDR392W, strain spt3, stronger effect = lower value 0.876 | locus YDR502C, strain sam2, stronger effect = lower value 0.981 | locus YEL003W, strain gim4, stronger effect = lower value 0.985 | locus YEL037C, strain rad23, stronger effect = lower value 0.983 | locus YEL061C, strain CIN8 (second series), stronger effect = lower value 0.974 | locus YEL061C, strain CIN8, stronger effect = lower value 0.991 | locus YER015W, strain faa2, stronger effect = lower value 0.976 | locus YER016W, strain bim1, stronger effect = lower value 0.971 | locus YER110C, stronger effect = lower value 0.972 | locus YER111C, strain swi4, stronger effect = lower value 0.977 | locus YER155C, strain BEM2 (second series), stronger effect = lower value 0.973 | locus YER155C, strain BEM2, stronger effect = lower value 1 | locus YER167W, strain BCK2, stronger effect = lower value 0.987 | locus YFR010W, strain ubp6, stronger effect = lower value 0.972 | locus YGL078C, strain dbp3, stronger effect = lower value 0.991 | locus YGL086W, strain mad1, stronger effect = lower value 1.04 | locus YGL167C, strain pmr1, stronger effect = lower value 0.968 | locus YGL173C, strain kem1, stronger effect = lower value 0.981 | locus YGL227W, strain vid30, stronger effect = lower value 0.974 | locus YGL240W, strain doc1, stronger effect = lower value 0.962 | locus YGL248W, strain PDE1, stronger effect = lower value 0.986 | locus YGL253W, strain hxk2, stronger effect = lower value 0.982 | locus YGR135W, strain pre9, stronger effect = lower value 0.982 | locus YGR229C, strain SMI1, stronger effect = lower value 0.993 | locus YGR252W, strain gcn5, stronger effect = lower value 0.968 | locus YHR013C, strain ard1, stronger effect = lower value 0.928 | locus YHR027C, strain rpn1, stronger effect = lower value 0.982 | locus YHR030C, strain SLT2, stronger effect = lower value 0.996 and 1.02 | locus YHR079C, strain IRE1 (second series), stronger effect = lower value 0.986 | locus YHR079C, strain IRE1, stronger effect = lower value 1.02 | locus YHR094C, strain hxt1, stronger effect = lower value 0.967 | locus YHR129C, strain ARP1, stronger effect = lower value 0.983 | locus YHR142W, strain chs7, stronger effect = lower value 1 | locus YHR200W, strain rpn10, stronger effect = lower value 0.975 | locus YIL066C, strain RNR3, stronger effect = lower value 0.987 | locus YIL073C, strain SPO22, stronger effect = lower value 0.967 | locus YIL125W, strain kgd1, stronger effect = lower value 0.986 | locus YIR030C, strain dcg1, stronger effect = lower value 0.984 | locus YJL092W, strain hpr5, stronger effect = lower value 0.981 | locus YJL095W, strain BCK1 (second series), stronger effect = lower value 0.978 | locus YJL095W, strain BCK1, stronger effect = lower value 1 and 1.01 | locus YJL115W, strain asf1, stronger effect = lower value 0.988 | locus YJL129C, strain trk1, stronger effect = lower value 0.982 | locus YJL134W, strain LCB3, stronger effect = lower value 0.983 | locus YJL154C, strain vps35, stronger effect = lower value 0.98 | locus YJL164C, strain tpk1, stronger effect = lower value 0.984 | locus YJL166W, strain qcr8, stronger effect = lower value 1.01 | locus YJL168C, strain set2, stronger effect = lower value 0.99 | locus YJL187C, strain SWE1 (second series), stronger effect = lower value 0.995 | locus YJL187C, strain SWE1, stronger effect = lower value 0.99
